uPA generation: blocks generation of uPA at the cell surface. cell surface uPA generation assay, qHTS. Potency, µM (series often up to 38.3 µM), for inactives: top-dose activity change, negative = inhibition, actives largely listed as inhibitors. 0.31% of 330,000 active; active means well fitted inhibition curve with a large enough effect; inconclusive means small, poorly fitted or top-dose-only effect; inactive means no such curve, though single readings can be large or run the other way; tested in mouse RAW 264.7 cells; further: potency means the concentration at half of the fitted maximal effect; nearly all actives have a fitted effect of over 55% in size
HT1080-NT tox: kills 2HG-producing HT-1080-NT fibrosarcoma cells | 1.6% of 360,000 active | Potency, µM (top dose mostly 46.1 µM), without a hit: top-dose activity, negative = less viability, hits mostly cytotoxic | HT-1080-NT fibrosarcoma viability, CellTiter-Glo ATP luminescence, 48 h | AID 686970;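 further: NT is the 2HG producing partner of a matched IDH1 knockdown line; potency means the concentration at half of the fitted maximal effect; 0% = DMSO-treated cells and -100% = media-only wells without cells; nearly all actives have a fitted effect of over 55% in size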
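HT-1080-NT fibrosarcoma cells (2HG-overproducing), 750 cells/well in RPMI with 5% FBS, dosed after 2 h and incubated 48 h at 37C. CellTiter-Glo luminescence normalized to DMSO and no-cell wells; concentration-response curves fitted and classed.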
TDP1 cell CPT: growth inhibition of DT40 Tdp1-/-;hTDP1 cells with camptothecin (screen for TDP1 inhibitors); chicken DT40 Tdp1-/-;hTDP1 cells + 20 nM CPT, ATP luminescence, 48 h; AID 686979; Potency, µM (series often up to 46.2 µM), without a hit: at the highest dose activity change, negative = growth inhibition, actives largely listed as inhibitors; 12% of 420,000 active; further: potency means the concentration at half of the fitted maximal effect; nearly all actives have a fitted effect of over 55% in size
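Cell growth measured by CellTiter-Glo luminescence after a minimum 48 h, 37 C compound exposure with 20 nM CPT in Tdp1-knockout DT40 cells stably expressing hTDP1, seeded 400/well; qHTS titration format.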
HT1080 IDH1KD tx: kills HT-1080 cells with IDH1 knockdown. 2% of 360,000 active. Potency, µM (titrated, usually from 46.1 µM), without a hit: at the top dose activity, negative = toxicity, most hits filed as cytotoxic. HT-1080 IDH1 knockdown viability, ATP luminescence, 48 h;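 further: potency means the concentration at half of the fitted maximal effect; 0% = DMSO wells and -100% = cell-free medium wells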
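Using the IDH1-knockdown HT-1080 line run in the same batch and compound series as the NT line, viability after 48 h at 37 °C was determined by CellTiter-Glo luminescence and expressed as % activity.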
IL1B secr inh: blocks inflammasome-driven IL-1 beta release | THP-1 LPS/ATP IL-1B secretion, AlphaLISA, 16 h; active compounds read low | activity change, % at 57.5 µM | 4.7% of 360,000 active | AID 743279; in the data active means activity change below about -50%; inconclusive means mostly about -30% to -49%
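THP-1 cells pretreated 1 hr with compounds (up to 57.5 uM final), then stimulated with LPS (250 ng/mL final) plus ATP (1.25 mM final); secreted IL-1B measured by AlphaLISA after 16 hr, decreased signal indicating inhibition.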
TDP1 cell noCPT: qHTS for Inhibitors of human tyrosyl-DNA phosphodiesterase 1 (TDP1): qHTS in cells in absence of CPT; DT40 Tdp1-/- hTDP1 cells, no CPT, ATP luminescence, 48 h; Potency, µM (titrated, usually from 46.2 µM), for the others: top-dose activity change, negative = growth inhibition, actives largely listed as inhibitors; 15% of 420,000 active; AID 686978, 2013; further: potency means the concentration at half of the fitted maximal effect; nearly all actives have a fitted effect of over 55% in size
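Camptothecin absent (DMSO only). Human TDP1-complemented DT40 knockout cells, 400 cells/well, 37 °C for minimum 48 hr; ATP measured via CellTiter-Glo, 30 min dark incubation, luminescence.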
Active calls of the source: *; ? = inconclusive; nt = no result given. Shown are actives, neighbours in structure and some others; about 19% of the full set was active somewhere. Unless noted, the call rests on the fitted dose curve; in most records, active means well fitted curve in the direction sought with a large enough effect; inconclusive means small, poorly fitted or top-dose-only effect, or another doubt; inactive means no such curve, though single readings can be large; an effect the other way counts as inactive or inconclusive. Unless noted, on the % scale 0 is the no-effect control and ±100 the full control effect.

SMILES	uPA generation	HT1080-NT tox	TDP1 cell CPT	HT1080 IDH1KD tx	IL1B secr inh	TDP1 cell noCPT
COc1ccc(Cc2c(-c3ccc(C)cc3)nc3cc(C)c(Br)c(C)n23)c(C)c1	nt	-11%	2.3µM*	-18%	0	?
Cc1cccc(S(=O)(=O)Nc2ccc(-n3c(C)nc4ccccc4c3=O)cc2)c1	-4%	4%	?	4%	-14	23µM*
Brc1ccc(-c2csc(NNC3=NCCCCC3)n2)cc1	-1%	-7%	?	-2%	-53*	?
COc1ccc2c(c1OC)C(C1c3c(cc4c(c3OC)OCO4)CCN1C)OC2=O (configuration not stated)	-11%	-22%	?	-18%	22	?
COc1ccc(CCNC(=O)c2cc3c(=O)n4ccccc4nc3n(Cc3ccco3)c2=N)cc1OC	2%	14%	21µM*	9%	2	13µM*
S=C1SC2(CCCCCC2)NC2=C1CCCCC2	nt	0%	?	2%	14	13µM*
O=C(NCC(c1cccnc1)N1CCOCC1)C(=O)Nc1ccc(F)cc1 (configuration not stated)	nt	nt	-1%	nt	nt	-13%
CCOC(=O)/C(C#N)=C/c1cc2ccccc2nc1N1CCCCC1	0%	-7%	-34%	2%	0	?
CCCn1nc(NC(=O)c2ccccn2)c2cc3cc(C)ccc3nc21	2%	12%	?	3%	-63*	?
Cc1ccc(C(=O)O/N=C(\N)Cc2cccs2)cc1[N+](=O)[O-]	-10%	-4%	-20%	6%	6	-8%
COc1ccc(CCNC(=O)c2cc3ccccn3n2)c(OC)c1OC	6%	11%	-25%	4%	15	?
COC(=O)c1ccc(-c2ccc(OC)c([C@H]3[C@H]4C=CC[C@@H](C)[C@@H]4C(=O)N3Cc3ccccc3)c2)cc1	8%	-1%	5.8µM*	-2%	49	6.5µM*
O=C(Nc1ccc2c3c(cccc13)CC2)c1ccccc1	nt	-4%	?	-7%	34	?
CCOc1cc(Br)cc(/C=N/NC(=O)c2cccnc2)c1O	-6%	?	0.46µM*	?	191	0.37µM*
COc1cc(/C=C2\SC(N)=NC2=O)ccc1O	-9%	?	12µM*	18µM*	-83*	4.6µM*
NC(=NCCc1ccccc1)NS(=O)(=O)c1ccccc1F	3%	-3%	-8%	-1%	10	-25%
O=C1/C(=C/c2cccc(F)c2)Oc2cc(O)ccc21	7%	-18%	?	-13%	-79*	?
COc1cc2c(c(Br)c1N)-c1cc(Br)c(N)cc1C2=O	nt	?	-4%	?	21	-10%
Cc1c(C(=O)Nc2ccc(Br)cc2F)sc2ncnc(N(C)C3CCCCC3)c12	nt	nt	0%	nt	nt	-4%
Cc1ccc(S(=O)(=O)N2CCC(=O)N([C@H](COCc3ccc(Cl)c(Cl)c3)Cc3ccccc3)CC2)cc1	nt	10%	?	3%	32	?
COc1cc(/C=N/Nc2nc3ccccc3s2)ccc1OC(=O)c1ccccc1F	-13%	-18%	6.5µM*	?	-71*	4.6µM*
NC(=O)/C=C\C(=O)Nc1cccc(C(F)(F)F)c1	?	?	5.2µM*	10µM*	-105*	21µM*
COc1ccc(-c2nc3c(c(SCc4ccc(Br)cc4)n2)Cc2c(CO)cnc(C)c2O3)cc1	nt	nt	?	nt	nt	4.1µM*
Cc1ccc(NC(=O)CCCCCC2NC(=O)NC2C)cc1 (configuration not stated)	-7%	3%	-22%	-6%	-95*	6%
O=C(O)C(=Cc1cccc([N+](=O)[O-])c1)c1ccc(Cl)cc1	0%	-1%	?	7%	-5	?
SMILES	uPA generation	HT1080-NT tox	TDP1 cell CPT	HT1080 IDH1KD tx	IL1B secr inh	TDP1 cell noCPT
COc1ccc(-c2cnc3c(c2)C(=O)N([C@H](C)CO)C[C@@H](C)[C@@H](CN(C)C(=O)NC2CCCC2)O3)cc1	nt	6%	-4%	9%	-3	-21%
COc1cc(OC)cc(-c2cc3nc(C)c(CCC(=O)Nc4ccccc4OC)c(C)n3n2)c1	nt	nt	?	nt	nt	23µM*
COc1ccc(OC)c(Nc2nc(NCc3ccco3)c3ccccc3n2)c1	-5%	21µM*	?	?	-97*	23µM*
Nc1nc(N)nc(-c2ccc(Cl)c(Cl)c2)n1	-27%	-5%	21µM*	-1%	-30	12µM*
COc1ccc([N+](=O)[O-])cc1NC(=O)Nc1ccc(OC)c(OC)c1	-2%	-1%	?	-16%	-85*	?
Cn1c(=O)c(-c2cccs2)nc2cnc(N3CCNCC3)nc21	nt	nt	-21%	nt	nt	-26%
Nc1ccc(O)c2c1C(=O)c1ccccc1C2=O	?	?	?	-28%	-57*	?
CC(C)C[C@H](NC(=O)[C@@H](Cc1c[nH]c2ccccc12)NC(=O)[C@H](Cc1ccc(O)cc1)NC(=O)[C@H](CO)NC(=O)[C@H](Cc1c[nH]c2ccccc12)NC(=O)[C@H](Cc1cnc[nH]1)NC(=O)[C@@H]1CCC(=O)N1)C(=O)N[C@@H](CCCN=C(N)N)C(=O)N1CCC[C@@H]1C(=O)NCC(N)=O	nt	nt	9%	nt	nt	-15%
Cc1cccc(OCC(=O)Nc2c(C(=O)N3CCN(c4ccccc4F)CC3)oc3ccccc23)c1	nt	nt	?	nt	nt	18µM*
CC(C)(C)c1ccc(CC(=O)N2CCC2(C)C(=O)Nc2ccc(F)cc2F)cc1 (configuration not stated)	nt	-24%	23µM*	?	10	16µM*
Cc1cc(C(=O)NC(=S)Nc2ccccc2N2CCCC2)ccc1[N+](=O)[O-]	-1%	-2%	7%	21%	20	-29%
